Screening results deposited in PubChem by Broad Institute.
Only some compounds are listed: those with a hit (about 1.5% of all), similar ones and a draw of the others.
N-glyco inh = blocks N-linked glycosylation in D54 reporter cells | D54 ERlucT glycosylation luciferase reporter, 24 h; percent of 100 nM tunicamycin response | reporter increase, % at 12.5 µM | 360,000 tested, 0.23% active;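 active = mean luciferase reporter signal, scaled so untreated is 0 and the glycosylation-blocking control 100, at or above a set limit in every replicate; inconclusive = mean reaches the limit but not every replicate does; inactive = mean below the limit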;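 also: luciferase carries N-glycosylation sites so blocking glycosylation raises the light; 0% = median of neutral control wells and 100% = median of 100 nM tunicamycin wells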
RAD52 inh = inhibitors of human RAD52 DNA annealing; P43351; recombinant RAD52 DNA annealing, FRET fluorescence; inhibition, % at 18.7 µM; 360,000 tested, 0.46% active; AID 651710;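 active = every replicate showing at least 50% inhibition; inconclusive = mean inhibition at least 50% but not in every replicate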
Target sequence (P43351 whole entry, looked up): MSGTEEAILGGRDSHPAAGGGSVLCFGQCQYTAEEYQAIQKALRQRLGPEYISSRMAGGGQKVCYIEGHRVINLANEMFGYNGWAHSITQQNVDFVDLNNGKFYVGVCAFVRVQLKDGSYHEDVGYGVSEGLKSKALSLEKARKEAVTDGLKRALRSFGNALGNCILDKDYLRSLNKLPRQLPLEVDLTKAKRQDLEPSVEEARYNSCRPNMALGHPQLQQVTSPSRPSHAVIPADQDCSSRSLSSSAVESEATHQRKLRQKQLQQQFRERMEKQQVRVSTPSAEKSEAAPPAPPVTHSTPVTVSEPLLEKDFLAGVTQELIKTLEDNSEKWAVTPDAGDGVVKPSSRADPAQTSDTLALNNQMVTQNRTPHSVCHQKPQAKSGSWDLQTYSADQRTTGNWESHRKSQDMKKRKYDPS
CFTR F508del cor = correctors of CFTR F508del function in bronchial epithelial cells | CFBE cells, YFP halide quenching; stimulated with forskolin plus potentiator P3; % fluorescence drop versus neutral controls | activity (quench increase), % at 7.58 µM | 350,000 tested, 0.36% active | AID 720511;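 active = mean added fluorescence quench of at least 8% versus neutral control, with both replicates also reaching 8%; inconclusive = only one of the mean or replicate conditions met; inactive = mean below 8% and not both replicates reaching 8%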;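 also: cells transiently co-express mutant CFTR-F508del with the halide-sensitive YFP; corrector assay measuring rescue of mutant channel to the surface after 24 h compound exposure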
RAD54 branch = RAD54 (human) branch migration inhibition. Q92698. RAD54 Holliday junction branch migration, FAM/BHQ fluorescence. inhibition, % at 10.4 µM. 360,000 tested, 0.14% active. AID 602329;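 active = mean normalized replicate activity at least 40 and at least half of replicates scoring 40 or more; inconclusive = only one of the two criteria met; inactive = mean below 40 and under half of replicates reaching 40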;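 also: 0% = median of neutral control wells and 100% = median of positive control wells; inhibitors cause a drop in the FAM fluorescence signal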
dFosB act-1 = mouse delta FosB homodimer activation. P13346. purified delta FosB, TAMRA-CDK5 oligo fluorescence polarization; percent of positive-control signal above neutral wells. activation, % at 25 µM. 340,000 tested, 0.99% active. AID 493131;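 active = mean activation above about 17%, with every replicate also reaching it, limit read from the data, passing the limit was not always enough; inconclusive = only one of the two conditions met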
PvdQ inh = blocks Pseudomonas aeruginosa PvdQ acylase activity. inhibition, % at 10 µM. 340,000 tested, 0.063% active. purified PvdQ acylase, fluorescence plate reader; in the data active = inhibition above about 30%, passing the limit was not always enough; inconclusive = no clear call, values can overlap the other calls;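 also: 0% = vehicle neutral wells and 100% = reference inhibitor wells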
dFosB act-2 = activators of mouse delta FosB homodimer DNA binding; shares compounds with dFosB act-1; purified delta FosB, TAMRA-CDK5 oligo fluorescence polarization; normalised: neutral wells 0, positive control 100; activation, % at 24.9 µM; 2,400 tested, under 10 active; AID 588690;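 active = highest replicate activation at or above 34% and every replicate reaching that threshold; inconclusive = meets only one of the two criteria; inactive = meets neither criterion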;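 also: higher polarization means more probe DNA bound by delta FosB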
* = called active by the depositor; u = inconclusive; x = no result given.

SMILES	N-glyco inh	RAD52 inh	CFTR F508del cor	RAD54 branch	dFosB act-1	PvdQ inh	dFosB act-2
O=C(Cn1cnc2sc(-c3ccccc3)cc2c1=O)NCCc1ccccc1	1	-15	x	-3	53*	3	2
Cc1cc(NC(=O)CSc2nc(N)c(NC(=O)c3ccccc3F)c(=O)[nH]2)no1	3	-20	-1	-22	22*	-7	6
COc1ccc(C(=O)NC(=S)Nc2ccc(NC(=O)c3ccco3)cc2)cc1[N+](=O)[O-]	-1	-9	x	-1	29*	-7	0
CCn1c2ccccc2c2cc(NC(=O)COC(=O)c3cccc(S(=O)(=O)NC)c3)ccc21	24	-38	x	2	-6	-7	x
COc1ccc(NC(=O)Nc2ccc3c(c2)C(=O)N([C@H](C)CO)C[C@H](C)[C@@H](CN(C)S(=O)(=O)c2ccc(OC)cc2)OCCCC[C@@H](C)O3)cc1	x	x	-1	4	x	x	x
CC(=O)N(C)C[C@H]1Oc2cc(-c3ccccc3C)ccc2S(=O)(=O)N([C@H](C)CO)C[C@@H]1C	x	-7	1	-1	x	x	x
O=C(C[C@H]1CC[C@H](NC(=O)c2cccnc2)[C@H](CO)O1)NCCN1CCCCC1	x	3	6	-1	x	x	x
COc1ccc(-c2ccc(=O)n(CC(=O)Nc3ccc4c(c3)OCCO4)n2)cc1	1	-15	1	-1	22*	-12	-3
NC(=O)c1c(NC(=O)Cn2nc(C(=O)O)c3ccccc3c2=O)sc2c1CCC2	-1	-24	2	4	33*	-12	2
O=C(COc1ncnc2c(Cl)cc(Cl)cc12)Nc1cc([N+](=O)[O-])ccc1Cl	-4	x	x	-3	-1	3	x
CC(C)CC#Cc1ccc2c(c1)O[C@@H](CN(C)C)[C@H](C)CN([C@H](C)CO)S2(=O)=O	x	13	4	-7	x	x	x
C[C@H](CO)N1C[C@H](C)[C@@H](CN(C)S(=O)(=O)c2ccccc2)Oc2ccc(NC(=O)Nc3cccc4ccccc34)cc2CC1=O	x	7	1	3	x	x	x
CC(=O)c1cccc(NC(=O)Cc2coc3cc4c(cc23)CCC4)c1	-1	x	x	x	41*	2	3
CC(=O)c1nn(-c2cccc(Br)c2)cc1C(=O)c1ccc(Cl)cc1	0	-28	2	-6	28*	7	4
CCOc1ccc(CCN2C(=S)N([C@@H](CC(C)C)CN3CCCC3CN3C(=S)NC[C@@H]3Cc3ccc(O)cc3)C[C@@H]2CC(C)C)cc1 (stereo partly specified)	-10	-23	6	10	26*	-15	5
CCc1nnc2n1N=C(c1ccc(-c3cc(Cl)ccc3Cl)o1)CS2	0	x	x	-4	30*	0	-1
O=C(CSc1nc2ccccc2c(=O)n1Cc1ccc(Cl)cc1)NCc1cccs1	1	-12	-2	10	27*	-9	0
COc1ccc(/C=N/n2cnc3c([nH]c4ccc(C)cc43)c2=O)cc1CN1CCCC1	-9	-2	-4	7	42*	-3	2
O=C(CSc1nc(C2CC2)nc2ccccc12)Nc1ccccc1	-4	-1	-1	9	36*	8	-2
CCOc1cc(/C=C2/NC(=O)N(CC(=O)Nc3cccc(C)c3)C2=O)ccc1OCC(N)=O	-2	-52	2	x	10	-1	x
CC(=O)C1=C(C)OC(N)=C(C#N)C1c1cccc([N+](=O)[O-])c1 (stereo unspecified)	1	-13	0	x	-4	5	x
CCOc1ccc(NC(=O)Cn2cc(C(=O)CC)c3ccccc32)cc1	1	x	x	x	41*	-10	4
COc1ccc(S(=O)(=O)N2CC[C@@H]3[C@H](CO)Nc4ccc(-c5ccc(C#N)cc5)cc4[C@@H]32)cc1	x	-85	u	-3	x	x	x
O=C(NCC1CC1)[C@@H]1[C@@H](CO)[C@@H]2Cn3c(cccc3=O)[C@H]1N2C(=O)c1ccccc1	x	-6	2	-2	x	x	x
Cc1ccc(S(=O)(=O)Nc2cccc(-c3ccc4nncn4n3)c2)cc1	18	-24	1	-11	20*	-6	-1
SMILES	N-glyco inh	RAD52 inh	CFTR F508del cor	RAD54 branch	dFosB act-1	PvdQ inh	dFosB act-2
O=C(Nc1ccc(Br)cn1)c1cccc(-c2cc3ccccc3oc2=O)c1	2	-4	x	-8	34*	4	0
CCOC(=O)c1c(NC(C)=O)sc2c(OC)cccc12	0	x	x	4	0	2	x
C[C@@H]1CN([C@@H](C)CO)C(=O)c2cc(NC(=O)Cc3ccccc3)ccc2O[C@H]1CN(C)C(=O)Nc1cccc2ccccc12	x	0	0	0	x	x	x
c1ccc(-c2nc3ccccc3nc2-c2ccc(CN3CCC(c4nc5ccccc5[nH]4)CC3)cc2)cc1	x	-13	1	x	x	x	x
CCN1/C(=C/c2cccc[n+]2C)Sc2ccc(OC)cc21	-1	38	2	46	-11	-5	x
CCCCn1c(SCC(=O)NCc2ccco2)nc2ccccc2c1=O	1	x	x	16	18*	-10	5
COc1cc(/C=C/C(=O)OCC(=O)NCC(=O)Nc2cccc(C)c2C)ccc1OC(F)F	-1	-14	5	6	20*	-6	3
CC(=O)N1Cc2cc(C(=O)NCc3cccc(F)c3)nc(-c3cccc(C4=CCCC4)c3)c2[C@@H]1CCO	x	-26	0	x	x	x	x
Cc1ccc(COc2ccc(/C=N/NC(=O)c3nnn(-c4nonc4N)c3COc3ccc(F)cc3)cc2)cc1	2	-7	-4	10	48*	-9	0
Cc1ccc(S(=O)(=O)N[C@@H]2CC[C@@H](CC(=O)N3CCN(c4ccccc4)CC3)O[C@H]2CO)cc1	x	6	-5	6	x	x	x
COc1ccc(C(=O)Nc2nc3ccc4nc(C)sc4c3s2)cc1	3	-16	0	2	23*	8	3
C#CCn1c(=NC(=O)c2ccc(S(=O)(=O)N3CCCc4ccccc43)cc2)sc2cc(S(N)(=O)=O)ccc21	-7	-30	7	x	59*	1	2
NC(=O)Cn1cnc2c(nnn2-c2cccc(Cl)c2)c1=O	0	-8	2	-9	-1	16	x
COc1ccc2c(c1)[nH]c1c(=O)n(/N=C/c3ccc(OC)c(CN4CCCC4)c3)cnc12	0	-4	9.2*	30	66*	11	u
CCN(CC)S(=O)(=O)c1ccc(-c2nnc(SCC(=O)Nc3ccc(OC)cc3)o2)cc1	-2	x	x	5	107*	-14	1
CC(=O)Nc1ccc(NC(=O)CCCCCN2C(=O)c3ccccc3C2=O)cc1	1	x	x	-6	25*	-16	-1
Cc1cc(-c2ccccc2)nc2cc(C(=O)NCCCn3ccnc3)nn12	3	x	x	-5	-28	-9	x
